Experimental data taken from the supplement of paper PMC11172423.
Values without a mark were called inactive.

Tested on: Falciformispora senegalensis CBS197.79
Test: growth relative to untreated control; higher = less inhibition, active = 20 or less
Outline: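 For each test, a hyphal fragment suspension of M. mycetomatis MM55 or F. senegalensis CBS197.79 was prepared in colourless RPMI 1640 with L-glutamine and MOPS at 68–72% transmission at 660 nm. Exposure to compound at 100 or 25 µM ran for 7 days at 37 °C in 96-well plates, followed by viability reading with MTS (2 h, 490 nm) or resazurin (600 nm). Growth corresponds to metabolic activity relative to the untreated growth control after correction of both with a blank of medium and dye.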

SMILES	growth (25 µM)	growth (100 µM)
C[C@@H]1O[C@@H](O[C@@H]2C=C3CC[C@@H]4[C@H](CC[C@]5(C)[C@@H](c6ccc(=O)oc6)CC[C@]45O)[C@@]3(C)CC2)[C@H](O)[C@H](O)[C@H]1O	99.3%	104%
CC(COc1ccc(Oc2ccccc2)cc1)Oc1ccccn1 (centres undefined)	88.9%	75.6%
COc1cc(/C=N/c2c(SC(F)(F)F)c(C#N)nn2-c2c(Cl)cc(C(F)(F)F)cc2Cl)ccc1O	84.8%	90.9%
CCOC(=O)CC(SP(=S)(OC)OC)C(=O)OCC (centres undefined)	98.4%	95.2%
CCOCn1c(-c2ccc(Cl)cc2)c(C#N)c(Br)c1C(F)(F)F	79.6%	76.5%
CCN(Cc1ccc(Cl)nc1)/C(=C/[N+](=O)[O-])NC	95.3%	89.6%
CC[C@@H](C(=O)[C@@H](C)[C@@H](O)[C@H](C)[C@@H]1O[C@@H]([C@@H](CC)C(=O)O)CC[C@@H]1C)[C@H]1O[C@]2(C=C[C@@H](O)[C@]3(CC[C@@](C)([C@H]4CC[C@](O)(CC)[C@H](C)O4)O3)O2)[C@H](C)C[C@@H]1C	102%	102%
CC[C@@H]1CCC[C@H](O[C@H]2CC[C@H](N(C)C)[C@@H](C)O2)[C@@H](C)C(=O)C2=C[C@@H]3[C@@H](C=C(C)[C@@H]4C[C@@H](O[C@@H]5O[C@@H](C)[C@H](OC)[C@@H](OC)[C@H]5OC)C[C@@H]34)[C@@H]2CC(=O)O1.CC[C@@H]1CCC[C@H](O[C@H]2CC[C@H](N(C)C)[C@@H](C)O2)[C@@H](C)C(=O)C2=C[C@@H]3[C@@H](C=C[C@@H]4C[C@@H](O[C@@H]5O[C@@H](C)[C@H](OC)[C@@H](OC)[C@H]5OC)C[C@@H]34)[C@@H]2CC(=O)O1	78.1%	93.3%
O=[N+]([O-])/C=C1\NCCCS1	86.4%	93.8%
CNC(=O)Oc1ccccc1OC(C)C	92.8%	97.7%
CC(C)(C#N)NC(=O)c1cc(Cl)cc(Cl)c1NC(=O)c1cc(Cl)nn1-c1ncccc1Cl	94.4%	94.6%
COc1ccc(C[C@H]2NC[C@H](O)[C@H]2OC(C)=O)cc1	5.78% (active)	14.4% (active)
Cc1cc(C2=NOC(c3cc(Cl)cc(Cl)c3)(C(F)(F)F)C2)ccc1C(=O)NCC(=O)NCC(F)(F)F (centres undefined)	92.4%	103%
CNC(=O)O/N=C(/C)SC	86.2%	89.3%
C[C@@H]1C[C@@H]([C@H](O)CC2CC(=O)NC(=O)C2)C(=O)[C@@H](C)C1	101%	101%
CC(C)=CC1C(C(=O)OC(C#N)c2cccc(Oc3ccccc3)c2)C1(C)C (centres undefined)	78.2%	101%
Clc1cc(Cl)cc(Nc2nc3cnc(NC4CCCC4)cc3n2C2CCNC2)c1 (centres undefined)	52.2%	77.4%
O=C(NC(=O)c1c(F)cccc1F)Nc1ccc(Cl)cc1	92.8%	84.5%
CNCCn1c(Nc2cc(Cl)cc(C(F)(F)F)c2)nc2cnc(NC3CC(F)(F)C3)cc21	69%	26.2%

SMILES	growth (25 µM)	growth (100 µM)
CNC(=O)Oc1cccc2ccccc12	99.6%	108%
NCCc1cn(S(=O)(=O)c2c(Cl)nc3sccn23)c2ccccc12	13.2% (active)	11.5% (active)
O=[N+]([O-])/N=C1\NCCN1Cc1ccc(Cl)nc1	90.2%	86.5%
CNC(=O)c1cc(C#N)cc(C)c1NC(=O)c1cc(Br)nn1-c1ncccc1Cl	89.6%	103%
CCOc1ccc(C(C)(C)COCc2cccc(Oc3ccccc3)c2)cc1	79.4%	39.3%
O=C(NC(=O)c1ccccc1Cl)Nc1ccc(OC(F)(F)F)cc1	84.1%	76.1%
N#Cc1nn(-c2c(Cl)cc(C(F)(F)F)cc2Cl)c(N)c1S(=O)C(F)(F)F (centres undefined)	92.1%	88.4%
COP(=S)(OC)Oc1ccc(Sc2ccc(OP(=S)(OC)OC)cc2)cc1	93.4%	92.8%
CNC(=O)Oc1cccc2c1OC(C)(C)O2	86.8%	96%
CN1COCN(Cc2cnc(Cl)s2)/C1=N/[N+](=O)[O-]	93%	86.8%
C=C(C)[C@H]1Cc2c(ccc3c2O[C@@H]2COc4cc(OC)c(OC)cc4[C@@H]2C3=O)O1	90.6%	102%
Cc1c(COC(=O)[C@@H]2[C@H](C=C(Cl)C(F)(F)F)C2(C)C)cccc1-c1ccccc1	87.1%	95.2%
CN1C2CCC1CC(C#N)C2 (centres undefined)	92.1%	85.8%
CC[C@H]1CN2CCc3cc(OC)c(OC)cc3[C@@H]2C[C@@H]1C[C@H]1NCCc2cc(OC)c(OC)cc21	100%	18.3% (active)
CN(c1cc(NC(=O)c2ccc(F)cc2)ccn1)C1CCN(Cc2cccc(F)c2)CC1	66%	30.2%
COP(=S)(OC)Oc1nc(Cl)c(Cl)cc1Cl	91.7%	93.4%
Clc1ccc(C(OCCN2CCCCC2)c2ccccc2)cc1 (centres undefined)	100%	13.2% (active)
CN(C)[C@@H]1C(=O)C(C(N)=O)=C(O)[C@@]2(O)C(O)=C3C(=O)c4c(O)cccc4[C@@](C)(O)[C@H]3C[C@@H]12	99.7%	94.1%
